Active and inactive are the calls of the source.

The text below walks through data of PubChem BioAssay.

For assay [1], the system named is Plasmodium falciparum Sir2 (PF13_0152, Sir2A). As to the kind of experiment: Plasmodium falciparum Sir2A binding compounds – biochemical, small-molecule microarray, 635 nm fluorescence, primary screen (AID 1098).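 Also: score merges spot fluorescence intensity with its signal-to-noise ratio.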 Particulars: fluorescence 635 nm, higher = more signal.
Assay [2] in a line: probe aDKK1 binding to arrayed compounds – biochemical, biotinylated probe, 635/667 nm fluorescence, primary screen (AID 1099).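 Also: score merges 667nm spot fluorescence with signal to noise across triplicate slides; reference of the scale not given here.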 Particulars: small-molecule microarray, higher = more signal.
Assay [3] can be described thus: probe aCHRDL2 binding to arrayed compounds – biochemical, biotinylated probe, 635/667 nm fluorescence, primary screen (AID 1100). Particulars: small-molecule microarray, higher = more signal.
Assay [4] can be described thus: change in splice reporter luminescence, either direction, cell-based, HEK293, spliceosome inhibition project, primary screen (AID 1101).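 Also: HEK293 cells carrying a splicing-competent luciferase reporter gene; test concentration not given here.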 Particulars: HEK293 splicing luciferase reporter, 24 h, higher = more signal, called active from +8 up or from −8 down.
For assay [5], the target named is Fibroblast growth factor 10 (Homo sapiens) (UniProt O15520). As to the kind of experiment: compounds binding fibroblast growth factor 10 – biochemical, small-molecule microarray, 635 nm fluorescence, primary screen (AID 1102). Particulars: FGF10 binding, fluorescence 635 nm, higher = more signal.
Sequence of Fibroblast growth factor 10 (Homo sapiens) (O15520 whole entry, looked up): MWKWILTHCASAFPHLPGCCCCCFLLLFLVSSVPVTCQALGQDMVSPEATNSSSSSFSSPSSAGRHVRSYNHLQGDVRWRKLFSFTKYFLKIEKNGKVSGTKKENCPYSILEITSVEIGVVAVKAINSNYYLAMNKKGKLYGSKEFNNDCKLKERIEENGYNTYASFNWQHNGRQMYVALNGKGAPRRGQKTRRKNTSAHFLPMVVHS
The subject of assay [6] is glycogen synthase kinase-3 (GSK3A per assay name; protocol says GSK3B). As to the kind of experiment: compounds binding glycogen synthase kinase-3 – biochemical, small-molecule microarray, 635 nm fluorescence, GSK3A, primary screen (AID 1103). Also: the record names both GSK3A and GSK3B. Particulars: fluorescence 635 nm, higher = more signal.
Assay [7] concerns the target Epidermal growth factor receptor (Homo sapiens) (UniProt P00533). The experiment in a line: compounds binding epidermal growth factor receptor – biochemical, small-molecule microarray, 635 nm fluorescence, primary screen (AID 1104).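 Also: score merges 667 nm emission intensity with spot signal to noise over triplicate slides.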 Particulars: EGFR binding, higher = more signal.
Assay [8] has as its target Follistatin-related protein 3 (Homo sapiens) (UniProt O95633). The experiment in a line: compounds binding follistatin-related protein 3 – biochemical, small-molecule microarray, 635 nm fluorescence, primary screen (AID 1105).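 Also: score merges emission near 667 nm and signal to noise per printed spot across three slides.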 Conditions: FSTL3 binding, higher = more signal.
Assay [9] addresses Dickkopf-related protein 1 (Homo sapiens) (UniProt O94907). The experiment in a line: small molecules binding DKK1 protein – biochemical, small-molecule microarray, 635 nm fluorescence scan, primary screen (AID 1106).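 Also: score merges emission near 667 nm with signal to noise over three replicate slides.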 Particulars: higher = more signal.
In assay [10] the test system is Inhibin beta A chain (activin A). The experiment in a line: small molecules binding activin A – biochemical, small-molecule microarray, 635 nm fluorescence scan, primary screen (AID 1107).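 Also: mouse activin A protein probed at 4.33 µg/mL on printed slides; score merges bound-protein fluorescence near 667 nm with spot signal-to-noise.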 Conditions: INHBA, higher = more signal.

Sequence of Epidermal growth factor receptor (Homo sapiens) (P00533 whole entry, looked up): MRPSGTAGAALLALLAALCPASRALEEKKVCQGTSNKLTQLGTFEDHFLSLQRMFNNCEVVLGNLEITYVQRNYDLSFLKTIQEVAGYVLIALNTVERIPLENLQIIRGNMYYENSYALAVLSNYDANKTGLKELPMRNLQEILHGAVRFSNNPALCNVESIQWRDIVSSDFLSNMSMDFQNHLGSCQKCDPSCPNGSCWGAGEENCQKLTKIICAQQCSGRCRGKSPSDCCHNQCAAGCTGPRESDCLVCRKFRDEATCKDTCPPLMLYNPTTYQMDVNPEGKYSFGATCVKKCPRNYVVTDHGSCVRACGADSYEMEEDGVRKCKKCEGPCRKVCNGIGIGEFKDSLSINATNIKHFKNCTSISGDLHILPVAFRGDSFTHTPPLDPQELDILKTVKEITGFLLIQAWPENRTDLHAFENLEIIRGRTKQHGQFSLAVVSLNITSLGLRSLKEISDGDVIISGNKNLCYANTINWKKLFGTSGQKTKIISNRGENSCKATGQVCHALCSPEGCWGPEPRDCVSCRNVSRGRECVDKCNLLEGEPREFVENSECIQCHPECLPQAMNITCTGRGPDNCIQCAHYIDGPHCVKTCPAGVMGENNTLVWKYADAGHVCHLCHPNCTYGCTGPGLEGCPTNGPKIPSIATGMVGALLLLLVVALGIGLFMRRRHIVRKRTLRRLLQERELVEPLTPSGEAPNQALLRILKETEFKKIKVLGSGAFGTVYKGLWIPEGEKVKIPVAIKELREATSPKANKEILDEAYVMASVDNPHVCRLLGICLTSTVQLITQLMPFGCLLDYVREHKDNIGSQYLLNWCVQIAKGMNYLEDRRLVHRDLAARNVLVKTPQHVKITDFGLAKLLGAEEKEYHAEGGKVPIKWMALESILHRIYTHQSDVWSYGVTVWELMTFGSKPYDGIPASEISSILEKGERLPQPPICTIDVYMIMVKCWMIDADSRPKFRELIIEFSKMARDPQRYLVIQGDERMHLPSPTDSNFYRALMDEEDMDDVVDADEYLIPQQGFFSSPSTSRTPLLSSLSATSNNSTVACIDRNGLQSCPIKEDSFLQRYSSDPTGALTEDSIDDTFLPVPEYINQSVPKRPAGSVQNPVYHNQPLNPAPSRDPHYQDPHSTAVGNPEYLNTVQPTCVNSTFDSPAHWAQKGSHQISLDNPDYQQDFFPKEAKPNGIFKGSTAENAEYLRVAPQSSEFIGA
Sequence of Follistatin-related protein 3 (Homo sapiens) (O95633 whole entry, looked up): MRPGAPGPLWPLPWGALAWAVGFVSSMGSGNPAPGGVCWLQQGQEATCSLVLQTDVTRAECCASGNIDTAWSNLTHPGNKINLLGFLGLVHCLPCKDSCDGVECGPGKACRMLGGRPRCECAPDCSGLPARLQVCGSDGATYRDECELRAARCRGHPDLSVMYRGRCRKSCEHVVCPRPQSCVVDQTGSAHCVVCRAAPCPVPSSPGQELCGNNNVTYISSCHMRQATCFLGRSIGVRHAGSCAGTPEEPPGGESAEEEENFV
Sequence of Dickkopf-related protein 1 (Homo sapiens) (O94907 whole entry, looked up): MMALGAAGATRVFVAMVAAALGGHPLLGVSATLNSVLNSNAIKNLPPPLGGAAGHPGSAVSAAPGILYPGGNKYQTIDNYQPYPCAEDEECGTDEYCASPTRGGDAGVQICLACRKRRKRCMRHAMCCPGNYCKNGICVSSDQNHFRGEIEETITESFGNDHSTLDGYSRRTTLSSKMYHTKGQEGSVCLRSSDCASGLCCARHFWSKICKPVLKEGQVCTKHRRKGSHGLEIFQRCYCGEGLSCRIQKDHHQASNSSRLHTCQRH

Consider `Cc1ccc([C@@H]2C[C@@H](Sc3ccccc3)[C@H](C(=O)O)CN2S(=O)(=O)c2ccc(C)cc2)cc1`, for which the composite z-score in assay [1] was found to be 1.31; in assay [2], 0.055; in [3] it was 0.874; in [5], 1.37; in [6] it was 1.34; in assay [7] it was 0.271. The composite z-score in assay [8] is 0.968; in assay [9] it was -0.0594; in assay [10] it was 0.289. For the same compound, in [4], the z-score is -0.521 (inactive).

Take `CC#CC(=O)Oc1ccccc1C=CC(=O)OCC`: the composite z-score in [1] is 0.743; in [2], -0.223; in [3], -0.226; in assay [5], -0.176; in assay [6] it was 0.0939; in [7], 0.27. For the same compound, the composite z-score in assay [8] is 0.104; in assay [9] it was -0.0092; in assay [10], 0.321. Moreover, the z-score in [4] was -0.634 (inactive).

With `COCCOC(=O)N1C(=O)[C@@]2(c3cc(C#Cc4ccc(OC)cc4)ccc31)[C@H](c1ccc(O)cc1)N1[C@H](c3ccccc3)[C@H](c3ccccc3)OC(=O)[C@H]1[C@@H]2C(=O)N1CCc2cc(OC)c(OC)cc2C1`, the composite z-score in assay [1] is 0.888; in assay [2], 0.267; in assay [3], -0.0098; in assay [5] it was 0.636; in [6], 1.2; in assay [7] it was 0.386. The composite z-score in assay [8] was 0.914; in assay [9], 0.75; in [10], -0.0186. Further, in assay [4], the z-score is -1.34 (inactive).

Regarding `C=C(COC)/C(=C/C[C@@H](OC(C)=O)c1ccc(OCCO)cc1)c1cnc2ccccc2c1`, the composite z-score in [1] is 1.14; in [2] it was -0.151; in assay [3] it was 0.352; in [5], 1.57; in [6], 0.369; in [7] it was 0.824. The composite z-score in assay [8] came to 1.49; in assay [9], 1.25; in [10] it was 1.7. Also, the z-score in assay [4] was -0.949 (inactive).

For the compound `O=C1O[C@H](c2ccccc2)[C@H](c2ccccc2)N2[C@H]1[C@@H](C(=O)N1CCCCCCC1)[C@]1(C(=O)Nc3ccc(C#CCCO)cc31)[C@H]2c1ccccc1OCCO`, the composite z-score in assay [1] amounted to 2.26; in assay [2] it was 3.11; in [3], 1.53; in assay [5], 1.76; in assay [6] it was 1.5; in assay [7], 2. Besides, the composite z-score came to 1.79 in [8], 2.76 in [9] and 1.84 in assay [10]. The z-score in [4] is -0.207 (inactive).

Turning to `C=CC[C@]1(C(=O)NCc2ccccc2)N=C(c2ccc(OCCCO)cc2)O[C@H]1c1ccccc1N=[N+]=[N-]`, the composite z-score was 1.33 in assay [1]; -0.0281 in assay [2]; 1.11 in assay [3]; 0.819 in [5]; 0.849 in [6]; 0.174 in assay [7]. The composite z-score in [8] is 0.637; in [9] it was -0.284; in assay [10], 1.29. The z-score in assay [4] was -0.457 (inactive).

With `Cc1nc2cc(Br)ccc2c(=O)o1`, the composite z-score is -0.319 in assay [1]; -0.0717 in assay [2]; -0.267 in assay [3]; 0.543 in [5]; 0.778 in assay [6]; 0.427 in assay [7]. The composite z-score in [8] amounted to 0.846; in assay [9], 0.436; in assay [10], 0.435. Further, the z-score in assay [4] is 0.502 (inactive).

Turning to `O=C(CS)NCCCCCCNC(=O)[C@@H]1C[C@@H]2C(=O)N[C@@H](Cc3ccccc3)C(=O)N2[C@@H]1c1cccc(OCCO)c1`, the composite z-score in assay [1] is 1.5; in assay [2] it was -0.367; in assay [3] it was 0.594; in assay [5] it was 1.32; in [6], 1.34; in [7], 0.557. The composite z-score in assay [8] stood at 1.26; in [9] it was 0.859; in assay [10] it was 0.382. The z-score in assay [4] is 0.528 (inactive).

Turning to `CC(C)C(O)C1C=CC2C(=O)N(c3ccccc3)C(=O)C2N1Nc1ccc([N+](=O)[O-])cc1` (stereo not given), the composite z-score in assay [1] is 0.0242; in assay [2] it was 0.814; in [3], 0.761; in [5], 0.635; in assay [6] it was 0.368; in [7], -0.0978. For the same compound, the composite z-score in [8] was 0.29; in assay [9], -0.467; in assay [10], 0.85. Further, the z-score in [4] was 0.735 (inactive).

Turning to `COc1cccc(-c2cccc(=O)o2)c1`, the composite z-score in [1] was 1.37; in assay [2] it was 0.956; in assay [3], 0.513; in assay [5], 0.423; in assay [6] it was -0.21; in assay [7], 0.482. For the same compound, the composite z-score in assay [8] is 0.148; in assay [9], 0.143; in [10] it was 1.15. In addition, the z-score in assay [4] is 0.742 (inactive).

Regarding `CCOC(=O)C[C@H]1[C@H](OC(=O)c2ccc(C(=O)c3ccccc3)cc2)[C@@H](NC(=O)c2ccccc2)c2cc(OCCCO)ccc2N1C(=O)c1ccc2ccccc2n1`, the composite z-score in [1] was 0.295; in assay [2] it was -0.349; in [3], -0.267; in assay [5] it was -0.286; in assay [6], 1.05; in assay [7] it was 0.267. The composite z-score in assay [8] is 0.399; in [9], -0.186; in assay [10] it was -0.136. The z-score in [4] is 0.487 (inactive).

On to `[N-]=[N+]=Nc1ccccc1[C@H]1OC(c2ccc(OCCCO)cc2)=N[C@@]1(CCS(=O)(=O)c1ccccc1)C(N)=O`, for which the composite z-score is 1.53 in assay [1]; 1.01 in [2]; 1.37 in assay [3]; 1.12 in assay [5]; 0.915 in assay [6]; -0.541 in [7]. The composite z-score in assay [8] was -0.0805; in [9] it was 0.0979; in assay [10], 1.26. The z-score in assay [4] was -1.36 (inactive).

Consider `COc1cc(C(O)C2C=CC3C(=O)NC(=O)C3N2Nc2ccccn2)cc(OC)c1OC` (stereo not given), for which the composite z-score in assay [1] was 1.18; in [2], -0.149; in [3] it was 0.418; in [5], 0.12; in [6], 0.211; in assay [7] it was 0.635. Further, the composite z-score is -0.027 in assay [8], 0.336 in assay [9] and 0.791 in [10]. Moreover, the z-score in assay [4] was 1.53 (inactive).

Take `C=CCNC(=O)[C@@H]1[C@H]2C(=O)O[C@H](c3ccccc3)[C@H](c3ccccc3)N2[C@H](c2ccc(O)cc2)[C@@]12C(=O)Nc1ccc(C#CCNC(N)=O)cc12`: the composite z-score is 0.213 in assay [1]; -0.3 in assay [2]; 0.778 in [3]; 0.0464 in assay [5]; -0.489 in assay [6]; -0.219 in assay [7]. Besides, the composite z-score in assay [8] was -0.164; in assay [9] it was -0.732; in assay [10] it was -0.0122. The z-score in [4] is 0.788 (inactive).
